Experimental findings from PubChem BioAssay are described below.

As a reminder, the inhibition is the drop in the measured response relative to a control, in per cent.

Several values for one entry are separate records, joined by “and”; a condition that tells them apart may be missing. Equal entries are not always repeated. Some structures have more than one record in an assay (separate samples or runs), and their calls can disagree. Activity calls are given as the source filed them.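 The calls were made as follows, unless noted: active = thallium flux through the channel raised or lowered by more than 3 SD from vehicle-only wells, actives on both sides; inactive = the rest.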

The nature of experiment [1]: Wnt pathway potentiators raising nuclear beta-catenin – imaging, WNT3A-conditioned medium, mouse C2C12, NPC library, primary screen (AID 1117326; in the data active = nuclear beta-catenin stimulation mostly above about 4.2%, no sharp cut-off; inactive = mostly below about 10%). The conditions noted are these: stronger effect = higher value.
The nature of experiment [2]: stimulators of insulin release from INS-1E, primary screen, cell-based, 5 mM glucose, NPC library (AID 1117329;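 active = compound raises insulin release from rat beta cells at 5 mM glucose, no numeric limit stated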). The conditions noted are these: rat INS-1E insulin secretion, at 10 µM, stronger effect = higher value.
The nature of experiment [3]: growth inhibition of GSK3B-pretreated HCT116 cells – cell-based, CellTiter-Glo, 0.2 to 20 µM (AID 1117336;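 active = compounds lowering colon cancer cell viability after pretreatment blocking the GSK3B kinase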). The conditions noted are these: HCT116 viability after GSK3B inhibitor, at 20 µM, stronger effect = higher value.
Experiment [4] is described as follows: inhibition of endothelial tube formation, primary screen, imaging, VEGF stimulated, CD31 staining, tube area, NPC library (AID 1117340;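 active = compound that reduces growth-factor-driven endothelial tube area in a mixed cell culture, no cutoff stated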). The conditions noted are these: VEGF-stimulated ADSC/ECFC co-culture, at 10 µM, stronger effect = higher value.
Experiment [5] is described as follows: GLP1 release stimulators, primary, NCI-H716, NPC library (AID 1117341;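 active = compound raises GLP1 secretion from the human gut endocrine cells, with no numeric limit stated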). To be noted: NCI-H716 cells, at 10 µM, stronger effect = higher value.
The nature of experiment [6]: HCT116 colon cancer cell growth inhibition, primary screen, CellTiter-Glo luminescence, NPC library (AID 1117342;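 active = compounds that lower survival of HCT116 colon cancer cells in the luminescence readout, no numeric limit stated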). To be noted: at 20 µM (top of the series). For orientation: Cellular ATP, detected with luciferase, serves as a proxy for viable cell number.
Experiment [7] can be described thus: reduced SW480 viability measured with CellTiter-Glo, NPC library, primary (AID 1117343;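 active = compounds that lower viability of the colon cancer cells in the luminescence readout, with no numeric limit stated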). To be noted: CellTiter-Glo luminescence; at 20 µM (top of the series).
Experiment [8] in a line: NPC library primary testing for decreased DLD-1 cell viability via CellTiter-Glo (AID 1117346;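 active = compounds that lower survival of DLD-1 colon cancer cells in the luminescence readout, no cutoff given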). To be noted: DLD-1 viability, CellTiter-Glo luminescence; at 20 µM (top of the series).
In experiment [9] the target is 6-phosphogluconate dehydrogenase, decarboxylating (Homo sapiens) (UniProt P52209). Kind of experiment: inhibition of human phosphogluconate dehydrogenase – biochemical, recombinant enzyme, NADPH absorbance, primary screen (AID 1159550;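 active = at least 20% inhibition of 6-phosphogluconate dehydrogenase activity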). To be noted: recombinant 6PGD, NADPH absorbance 341 nm; at 10 µM; stronger effect = higher value.
Sequence of 6-phosphogluconate dehydrogenase, decarboxylating (Homo sapiens) (P52209 whole entry, looked up): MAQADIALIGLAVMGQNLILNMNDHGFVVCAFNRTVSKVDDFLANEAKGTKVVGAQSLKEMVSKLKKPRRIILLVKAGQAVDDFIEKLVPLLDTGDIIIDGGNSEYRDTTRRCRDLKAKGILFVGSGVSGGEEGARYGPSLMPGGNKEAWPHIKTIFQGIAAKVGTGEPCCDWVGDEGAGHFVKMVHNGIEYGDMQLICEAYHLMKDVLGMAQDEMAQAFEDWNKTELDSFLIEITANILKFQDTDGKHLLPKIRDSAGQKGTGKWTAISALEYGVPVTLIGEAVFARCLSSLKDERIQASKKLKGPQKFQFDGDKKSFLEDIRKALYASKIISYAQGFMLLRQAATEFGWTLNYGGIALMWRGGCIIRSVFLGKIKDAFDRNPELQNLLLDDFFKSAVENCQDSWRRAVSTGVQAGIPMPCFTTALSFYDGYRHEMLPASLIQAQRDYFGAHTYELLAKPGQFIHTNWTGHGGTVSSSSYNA
The nature of experiment [10]: EMT-state selective cytotoxicity in co-culture – imaging, PC-3E GFP, TEM4-18 mCherry, primary screen (AID 1345086;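 active = compounds killing one labelled cell type while sparing the other, by normalised counts and ratio limits, not self-fluorescent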;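 as to all read-outs here: cells exposed to compound for 72 h before imaging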;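 as to red/green cell ratio (normalised): normalised mesenchymal count divided by normalised epithelial count so high means epithelial killing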). The conditions noted are these: PC-3E GFP / TEM4-18 mCherry co-culture, imaging cell counts, at 1 µM; for red/green cell ratio (normalised): actives lie on both sides, counts scaled to control wells, 1 = unselective.
Experiment [11] in a line: MELAS cybrid and Rieske KO viability enhancers – cell-based, MELAS cybrids, Rieske KO mouse fibroblasts, CellTiter-Glo, primary screen (AID 1508586;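 active = mean z-score across replicates of 1.96 or higher in either the MELAS or the Rieske mutant cell line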;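 also: z relative to plate mean and SD of compound and empty wells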). To be noted: low glucose.
Experiment [12] addresses NAD(+) hydrolase SARM1 (Homo sapiens) (UniProt Q6SZW1). Kind of experiment: blocking NAD cleavage by SARM1 SAM-TIR – cell lysate, NAD-Glo luminescence (AID 1508614;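 active = compound whose remaining NAD level is above about 45 nM, limit read from the data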;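 also: higher remaining NAD means stronger inhibition of SARM1 NADase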). To be noted: SAM-TIR HEK293T lysate NADase, at 1 µM, stronger effect = higher value.
A further experiment concerns F380Y. Kind of experiment: BK channel mutant inhibitors and activators – cell-based, U2OS BacMam, thallium flux, beta subunits, selectivity assay, profiling panel (AID 1259406).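 Also: initial slope of Thallos dye fluorescence rise after thallium is added; log ratio against the mean of 0.3% DMSO vehicle wells on the same plate.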 The conditions noted are these: U2OS BacMam BK variants, at 30 µM.
A further experiment concerns F380Y/beta1. The description is as above. To be noted: U2OS BacMam BK variants, at 30 µM.
A further experiment concerns F380Y/beta2Delta. The experiment is described as above. The conditions noted are these: U2OS BacMam BK variants, at 30 µM.
The next experiment deals with F380Y/beta4. Described as above. The conditions noted are these: U2OS BacMam BK variants, at 30 µM.
In experiment [13] the target is Calcium-activated potassium channel subunit alpha-1 (Homo sapiens) + Leucine-rich repeat-containing protein 26 (Homo sapiens) (UniProt Q12791+Q2I0M4). Described as above. To be noted: U2OS BacMam BK variants, F380Y/Slo1WT/gamma1, at 30 µM.
Sequence of Calcium-activated potassium channel subunit alpha-1 (Homo sapiens) + Leucine-rich repeat-containing protein 26 (Homo sapiens) (Q2I0M4 whole entry, looked up, one chain of several): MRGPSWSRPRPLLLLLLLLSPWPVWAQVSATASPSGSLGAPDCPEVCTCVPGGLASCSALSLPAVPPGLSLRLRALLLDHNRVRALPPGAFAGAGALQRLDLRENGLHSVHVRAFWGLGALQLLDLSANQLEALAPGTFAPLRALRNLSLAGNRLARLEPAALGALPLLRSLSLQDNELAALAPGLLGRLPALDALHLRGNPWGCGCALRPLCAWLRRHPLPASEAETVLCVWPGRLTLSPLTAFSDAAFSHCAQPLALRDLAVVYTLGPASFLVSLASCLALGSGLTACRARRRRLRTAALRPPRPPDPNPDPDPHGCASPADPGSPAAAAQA
Another experiment concerns R275C. The description is as above. To be noted: U2OS BacMam BK variants, at 30 µM.
Experiment [14] in a line: viability loss with induced miR-34 in A549 – imaging, A549 dox-inducible miR-34, nuclei and caspase counts, primary screen (AID 1347080;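 active = compounds whose cell count with miR-34 switched on is under 0.7 times the count with it off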). To be noted: A549 miR-34 inducible, Hoechst nuclei count, 48 h.
Where [15] appears, read: measured here: epithelial PC-3E GFP cell survival.
Setting [16] is: measured here: mesenchymal TEM4-18 mCherry cell survival.
Where [17] appears, read: MELAS cybrid survival, CellTiter-Glo 48 h, stronger effect = higher value.
[18] abbreviates: Rieske KO mouse fibroblast survival, CellTiter-Glo 72 h.

Sequence of NAD(+) hydrolase SARM1 (Homo sapiens) (Q6SZW1 whole entry, looked up): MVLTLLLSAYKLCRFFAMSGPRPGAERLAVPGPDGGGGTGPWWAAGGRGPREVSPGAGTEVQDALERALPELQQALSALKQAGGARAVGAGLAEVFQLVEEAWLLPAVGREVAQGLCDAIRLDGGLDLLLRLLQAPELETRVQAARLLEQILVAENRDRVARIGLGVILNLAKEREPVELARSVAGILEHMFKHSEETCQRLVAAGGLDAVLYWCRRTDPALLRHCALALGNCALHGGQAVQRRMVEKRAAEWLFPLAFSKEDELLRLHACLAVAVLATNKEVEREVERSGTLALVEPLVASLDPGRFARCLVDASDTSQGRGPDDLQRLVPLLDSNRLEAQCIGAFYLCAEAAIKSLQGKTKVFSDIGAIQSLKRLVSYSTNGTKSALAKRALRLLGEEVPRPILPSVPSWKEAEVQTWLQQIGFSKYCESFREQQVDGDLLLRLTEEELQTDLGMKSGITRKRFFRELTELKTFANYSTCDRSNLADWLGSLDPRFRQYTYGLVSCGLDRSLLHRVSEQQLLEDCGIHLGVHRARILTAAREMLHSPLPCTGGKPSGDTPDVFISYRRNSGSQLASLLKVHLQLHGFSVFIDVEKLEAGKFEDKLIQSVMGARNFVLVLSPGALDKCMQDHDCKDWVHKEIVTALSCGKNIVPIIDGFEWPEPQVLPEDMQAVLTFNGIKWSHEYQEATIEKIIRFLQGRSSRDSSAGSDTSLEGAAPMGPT

Consider `NC(=O)N1c2ccccc2C=Cc2ccccc21`, for which the nuclear beta-catenin stimulation is 1% (inactive) in [1] (at 10 µM) and 0.9% in [1] (stimulation, at 2 µM). Moreover, the insulin secretion stimulation in [2] was -1.9% (inactive). In [3], the viability decrease was -2.95% (inactive). Also, the tube area decrease in [4] was 0.8% (inactive). Also, the GLP1 secretion stimulation in experiment [5] was 4.4% (inactive). Also, the inhibition of viability in experiment [6] was -18.7% (inactive). Also, the figures for the viability decrease (inhibition) in [7] and in experiment [8] were 20.2% (inactive) and -3.3% (inactive), respectively. Further, the inhibition in [9] is 4.77% (inactive). Besides, the red/green cell ratio (normalised) in [10] is 0.88 (inactive). Also, the normalised cell number in [10] (setting [15]) stood at 1.19; in experiment [10] (setting [16]), 1.04. In addition, the z-score in [11] (setting [17]) is 2.18 (active) and 0.491 (inactive) and -0.759 (inactive); in experiment [11] (setting [18]), -0.583 and -0.0689 and -0.563. In experiment [12], the remaining NAD was 10 nM (inactive). Further, the log fold change Tl+ flux with F380Y is -0.0389 (inactive); in the experiment on F380Y/beta1, -0.00275 (inactive); in the experiment on F380Y/beta2Delta, -0.0114 (inactive); in the experiment on F380Y/beta4, -0.00351 (inactive); in experiment [13], -0.0331 (inactive); in the experiment on R275C it was 0.0472 (inactive).

As for `CC(C)NCC(O)c1cc(O)cc(O)c1` (stereo not given), the nuclear beta-catenin stimulation was 1.6% (inactive) in experiment [1] (at 10 µM) and 0.9% in experiment [1] (stimulation, at 2 µM). Moreover, the insulin secretion stimulation in experiment [2] is 1.2% (inactive). In addition, the viability decrease in experiment [3] was 6% (inactive). Further, in experiment [4], the tube area decrease was 3.6% (inactive). The GLP1 secretion stimulation in experiment [5] is 2.2% (inactive). For the same compound, in [6], the inhibition of viability was -11.2% (inactive). The viability decrease (inhibition) in experiment [7] is -1.6% (inactive); in experiment [8] it was -9.9% (inactive). The inhibition in experiment [9] was -6.42% (inactive). For the same compound, the red/green cell ratio (normalised) in [10] is 1.18 (inactive). The normalised cell number is 1.02 in [10] (setting [15]) and 1.2 in experiment [10] (setting [16]). Besides, in [14] (stronger effect = lower value, cell number ratio, induced over uninduced), the fold change was 1.13 (inactive) and 0.914 (inactive) and 0.836 (inactive). For the same compound, the z-score in experiment [11] (setting [17]) is 0.509 (inactive); in [11] (setting [18]) it was 0.459. In addition, the remaining NAD in experiment [12] was 10 nM (inactive). In addition, the log fold change Tl+ flux was -0.0466 (inactive) with F380Y; 0.0393 (inactive) with F380Y/beta1; 0.0418 (inactive) with F380Y/beta2Delta; -0.0531 (inactive) in the experiment on F380Y/beta4; 0.0135 (inactive) in experiment [13]; 0.0473 (inactive) in the experiment with R275C.

For the compound `CN(C)CCC=C1c2ccccc2CCc2ccccc21`, the nuclear beta-catenin stimulation in experiment [1] (at 10 µM) was -0.4% (inactive); in experiment [1] (stimulation, at 2 µM) it was 1.1%. In experiment [2], the insulin secretion stimulation was 41.5% (active). Moreover, the viability decrease in experiment [3] was -59% (inactive). Also, the tube area decrease in [4] was 25% (inactive). In addition, the GLP1 secretion stimulation in experiment [5] is 5% (inactive). For the same compound, the inhibition of viability in [6] was 21.5% (inactive). Also, the viability decrease (inhibition) in [7] was 72.1% (active); in [8] it was -1.8% (inactive). Moreover, the inhibition in experiment [9] was 6.7% (inactive). Also, in experiment [10], the red/green cell ratio (normalised) is 1 (inactive). The normalised cell number in experiment [10] (setting [15]) and in [10] (setting [16]) was 1.31 throughout. The z-score is -0.201 (inactive) and -0.81 (inactive) in experiment [11] (setting [17]); -0.129 and 0.0803 in experiment [11] (setting [18]). Besides, in experiment [12], the remaining NAD was 10 nM (inactive). Also, the log fold change Tl+ flux was 0.184 (active) with F380Y; 0.103 (inactive) in the experiment with F380Y/beta1; 0.179 (active) in the experiment on F380Y/beta2Delta; 0.189 (active) in the experiment on F380Y/beta4; 0.0267 (inactive) in experiment [13]; 0.07 (inactive) with R275C.

For `C=C(CC)C(=O)c1ccc(OCC(=O)O)c(Cl)c1Cl`, the nuclear beta-catenin stimulation in experiment [1] (at 10 µM) is 3% (inactive); in experiment [1] (stimulation, at 2 µM), 1.4%. Further, the insulin secretion stimulation in experiment [2] is -2.5% (inactive). In experiment [3], the viability decrease is 24.9% (inactive). The tube area decrease in [4] was 52.6% (active). The GLP1 secretion stimulation in [5] is 3.1% (inactive). Moreover, in [6], the inhibition of viability was -25.8% (inactive). For the same compound, the viability decrease (inhibition) was 122% (active) in [7] and 14.8% (inactive) in experiment [8]. Also, in [9], the inhibition was 9.98% (inactive). Further, the red/green cell ratio (normalised) in experiment [10] is 0.98 (inactive). Moreover, the normalised cell number worked out at 0.92 in experiment [10] (setting [15]) and 0.9 in experiment [10] (setting [16]). In addition, in experiment [14] (measured here: total cells without miR-34 induction), the cell count was 10500 and 9830 and 12200. Moreover, the z-score is 0.232 (inactive) and -0.08 (inactive) in experiment [11] (setting [17]); -0.298 and 0.189 in experiment [11] (setting [18]). Besides, the remaining NAD in experiment [12] was 10 nM (inactive). The log fold change Tl+ flux in the experiment on F380Y was -0.0103 (inactive); in the experiment on F380Y/beta1, 0.1 (inactive); in the experiment on F380Y/beta2Delta it was -0.0325 (inactive); in the experiment on F380Y/beta4, 0.0312 (inactive); in experiment [13], 0.0507 (inactive); in the experiment on R275C, -0.00646 (inactive).
